Screening results deposited in PubChem BioAssay by several laboratories.
Most compounds without a hit are left out; they make up all but 4.3% or so of the library.
CHOP inh – blocks CHOP induction under ER stress. CHO-K1 CHOP-promoter luciferase, tunicamycin-induced, 15-18 h. inhibition, % at 10 µM. hit rate 3.8% among 220,000. AID 2732;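 active means compounds that reduced the stress-induced luciferase reporter signal by more than about 70% of percent inhibition, limit read from the data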;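 further: 0% = tunicamycin plus vehicle and 100% = wells without tunicamycin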
CF NFkB inh – blocks PAF-induced NF-kB reporter in cystic fibrosis cells; KKLEB NF-kB-GFP reporter, GFP fluorescence overnight; inhibition, % at 5 µM; hit rate 0.86% among 360,000;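 active means at least 50% inhibition at 5 µM, scaled per plate between neutral and stimulator controls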;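 further: PAF is a Pseudomonas aeruginosa culture filtrate used as stimulus; plate controls were PAF-stimulated DMSO wells for no effect and unstimulated DMSO wells for full effect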
TRPM1 prom inh – inhibitors of MITF-driven TRPM1 promoter in melanoma cells | SK-MEL-5 TRPM1 promoter luciferase, 24 h | inhibition, % at 12.5 µM | hit rate 0.83% among 330,000;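 active means mean inhibition across replicates of 60% or more, whatever share of single replicates reaches that level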
KKLEB tox – reduces viability of KKLEB cystic fibrosis airway cells; KKLEB CF airway cells viability, ATPlite luminescence, overnight; active compounds read low; cells stimulated with P. aeruginosa culture filtrate; activity change (cytotoxicity), % at 5 µM; hit rate 0.36% among 360,000; AID 602141;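 active means corrected activity change at or below -50% at 5 µM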
HIF-2a block – inhibitors of HIF-2a | hit rate 0.72% among 360,000 | inhibition, % at 18.8 µM | AID 624352 | 786-0 RCC cells HIF-2a reporter, luciferase luminescence, overnight;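 active means inhibition of the luminescence signal of 40% or more relative to plate controls, in a single-dose primary screen at 18.75 µM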
Peg3 prom inh – Peg3 promoter activity inhibition. HeLa PEG-Prom luciferase reporter, luminescence, overnight. hit rate 1.7% among 360,000. inhibition, % at 20 µM;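 active means inhibition of at least 50% at 20 µM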
Numbers without * were called inactive; · = not tested or not shown.

SMILES	CHOP inh	CF NFkB inh	TRPM1 prom inh	KKLEB tox	HIF-2a block	Peg3 prom inh
CCCn1c(SCC(=O)N2CCc3ccccc32)n[nH]c1=O	·	1	-9	-13	-21	-23
COc1ccc(-c2cc(C(=O)OCC(=O)c3ccc(C)c([N+](=O)[O-])c3)c3ccccc3n2)cc1	39	5	-29	6	-40	-91
O=C(/C=C/C=C/c1ccccc1)CC1(O)C(=O)N(CCc2ccccc2)c2ccccc21 (stereo unspecified)	78*	6	-6	4	17	15
Cc1cc(C)cc(NC(=O)Nc2ccccc2N2CCCCC2)c1	30	0	6	-6	15	7
O=C1c2ccccc2C(=O)c2c(NCCCN(CCO)CCO)cccc21	-3	-69	28	-15	-6	59*
CCCCN(C=O)c1c(CC)nc2c(OCc3ccc(Cl)cc3Cl)cccn12	·	-24	·	0	-15	7
O=C1NC(Cc2ccc(O)cc2)c2nc3ccc(Br)cc3c(=O)n2-c2ncccc21 (stereo unspecified)	·	-9	·	3	-5	-4
CCC(C)c1ccccc1N1CC(C(=O)Nc2cc(S(=O)(=O)N3CCOCC3)ccc2OC)CC1=O (stereo unspecified)	·	13	5	-2	9	21
CCCCCCSc1cc(-c2nc3ccc(Cl)cn3c2NCCCC)ccc1OC	·	26	-16	5	6	-3
CCN(CC)c1nc(Nc2ccccc2)nc(Oc2ccc(=O)[nH]n2)n1	25	-1	2	4	11	11
CCOC(=O)C1=C(COC(=O)CCOc2ccc(C)cc2)NC(=O)NC1C (stereo unspecified)	·	44	-7	-13	-17	56*
CCOC(=O)c1c(-n2cccc2)sc2c1CCCC2=O	8	0	-3	5	23	51*
[N-]=[N+]=Nc1ccc(C(=O)CSC[C@H](NC(=O)CC[C@H](N)C(=O)O)C(=O)NCC(=O)O)cc1	17	·	·	·	·	·
CC(Oc1ccc(F)cc1)C(=O)Nc1ccc2ccccc2c1 (stereo unspecified)	12	6	7	-11	-148	-57
CCOC(=O)c1c(NC(=O)COc2cccc3c2CCN(C)C3=O)sc2c1CCC2	82*	0	6	-3	7	40
CCOC(=O)c1c(C)n(C)c2ccc(OC(C)=O)cc12	1	5	-9	7	9	-20
Oc1oc(-c2cccc3ccccc23)nc1/C=N/c1nccs1	90*	-4	-4	-2	7	4
Cc1nc(N)nc(-c2ccccc2O)n1	46	-5	-9	6	-36	-52
CCCCCCCCSc1nnc(/N=C/N(C)C)s1	21	6	0	7	4	2
Cn1nnnc1SC1CC(=O)N(c2ccccc2)C1=O (stereo unspecified)	-6	1	-4	-9	15	14
CCCCCN(C(=O)CCC(=O)OCCOc1ccc(OCC)cc1)c1c(N)n(CCCC)c(=O)[nH]c1=O	·	-2	3	8	8	4
Cc1ccccc1Nc1nnc(SCc2nc3ccccc3c(=O)[nH]2)s1	32	·	·	·	·	·
CC1(C)N=C(SCC(=O)Nc2ccc(Cl)cc2Cl)C(c2ccccc2)=N1	76*	-13	3	4	31	14
COc1ccccc1/C=C/C(C)=O	3	-14	2	6	9	8
Cc1ccc(Cl)cc1N1CCN(C(=O)Cc2csc(Nc3nc(=S)[nH]c4ccccc34)n2)CC1	84*	12	32	-12	2	34
SMILES	CHOP inh	CF NFkB inh	TRPM1 prom inh	KKLEB tox	HIF-2a block	Peg3 prom inh
COc1ccc(C(=O)NC(=S)N2CCN(c3ccccc3O)CC2)cc1	·	-22	7	1	-47	-26
COCC(=O)Nc1c(C(=O)Nc2ccc3c(c2)OCO3)oc2ccccc12	·	-26	-58	12	-231	-170
Cc1cccc(C(=O)CC(=O)c2cc(Cl)ccc2O)c1	108*	9	34	-10	-195	-63
CC1(C)CNc2cc([N+](=O)[O-])ccc2S1	85*	-2	-40	5	-116	-95
C=CCNc1cnn(-c2ccc(C)cc2)c(=O)c1Sc1ccc(C)cc1	1	13	-2	14	10	21
Cc1cccc(-c2nsc(SCC(=O)Nc3nccs3)n2)c1	87*	3	-24	0	-8	14
CCCCCn1c(N(C)Cc2ccccc2)nc2c1c(=O)[nH]c(=O)n2C	41	25	8	4	17	55*
CC(/C=C1\SC(=S)N(c2ccc(C(=O)O)cc2)C1=O)=C\c1ccccc1	68	-10	16	1	51*	17
COc1cccc(Cn2c(C(C)n3c(-c4cnccn4)nc4ccccc43)nc3ccccc32)c1 (stereo unspecified)	·	·	·	·	17	·
COc1cccc(N2CCN(c3ncnc4c3[nH]c3ccc(F)cc34)CC2C)c1 (stereo unspecified)	·	88*	80*	-15	27	114*
Cc1ccc(S(=O)(=O)N[C@H](C(=O)Oc2ccc3c(C(F)(F)F)cc(=O)oc3c2)c2ccccc2)cc1	75*	15	-1	-6	1	-4
Nc1c(C(=O)NCc2ccc3c(c2)OCO3)c2nc3ccccc3nc2n1CCCN1CCOCC1	·	-26	-7	-4	-79	29
Cc1ccc(S(=O)(=O)c2ccsc2NC(=O)c2ccccc2)cc1	·	16	-6	-13	-9	9
CCOC(=O)C1=C(N)Oc2cc(C)[nH]c(=O)c2C1c1ccncc1 (stereo unspecified)	-5	-1	1	4	26	17
Cc1ccc2oc(Nc3nc(-c4ccccc4)cc(=O)[nH]3)nc2c1	101*	·	·	·	·	·
O=C(NCc1n[nH]c(=S)n1-c1ccc(F)cc1)c1ccc(S(=O)(=O)N2CCOCC2)cc1	82*	-8	-35	0	7	20
O=c1cc(Nc2ccc3c(c2)OCCO3)[nH]c(=O)n1C1CCCCC1	·	18	8	-21	-110	-7
CC(C)c1ccc(NC(=O)c2snc3ccc(Cl)cc23)cc1	79*	14	-112	-10	-274	-240
CC(Oc1ccccc1F)C(=O)Nc1ccc2ccccc2c1 (stereo unspecified)	88*	5	-19	0	-257	-94
C=CCN1c2ccccc2[C@]23C[C@@H](C(=O)OC)N(C(=O)c4cccs4)C2=NC(C(=O)OC)=C(C(=O)OC)[C@H]13	26	47	-6	-20	16	75*
CC1CCN(C(=O)CCN2C(=O)/C(=C/c3cccs3)SC2=S)CC1	·	15	12	-9	23	94*
